Some of the results follow. Activity calls are given as the source filed them. No stated cut-off is given here; in the data, active means z-score above about 6.3; inactive means the rest.

The nature of this assay: AML12 hepatocyte cytotoxicity, counter-screen for hepatic lipid droplet formation project, imaging, DAPI nuclear morphology imaging (AID 463200).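 Further: compound exposure lasted overnight at 37 °C before fixation.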 Particulars: AML12 mouse hepatocytes, at 5 µM, stronger effect = higher value, cells fed 100 µM oleate overnight. On the technique in general: A counterscreen serves to expose hits that act by an unwanted route or on another target.
For the molecule `CCCN(CCC)c1ccc(C(O)c2nnc(-c3ccccc3)o2)cc1` (stereo unspecified), the z-score is -0.662 (inactive).
The same measure for `CCOc1ccc(CCNC(=O)CCc2nnc3ccc(N4CCCC4)nn23)cc1OCC`: -0.773 (inactive); for `O=C(CN1CCc2cc3c(cc2C1)OCCCO3)Nc1ccccc1`: 0.947 (inactive).
Regarding `O=C1Nc2ccc(Br)cc2/C1=N/N=C/C1=C(N2CCOCC2)C(=C\c2ccccc2)/CC1`, the z-score is -1.9 (inactive).
The figure for `COc1ccc(/C=C(\NC(=O)c2ccc(OCC(C)C)cc2)C(=O)OCc2ccco2)cc1` is -0.0226 (inactive).
The figure for `Cc1cc(NC(=O)CSc2nc(C(C)C)nc3sc4c(c23)CCC(C)C4)no1` (stereo unspecified) is -0.355 (inactive); for `Cc1ccc(N2C(=O)C(NC(=O)c3c(F)cccc3F)(C(F)(F)F)C3=C2CC(C)(C)CC3=O)cc1` (stereo unspecified) it is -0.996 (inactive).
The figure for `COc1ccc(Cl)cc1NC(=O)CN(C)C(=O)CCCc1c[nH]c2ccccc12` is 0.989 (inactive); for `COCCCNC(=O)CN1C(=O)CSc2ccc(S(=O)(=O)N3CCOCC3)cc21` it is -0.296 (inactive).
For the molecule `CCCN(CCC)c1nc2c(C)cccn2c(=O)c1/C=C1/SC(=S)N(Cc2ccco2)C1=O`, the z-score was -0.326 (inactive).
The same measure for `CN(C)c1ccc(Nc2c3c4c(cccc4n(C)c2=O)C(=O)c2ccccc2-3)cc1`: 0.335 (inactive); for `CCCCN1C(=O)/C(=C/C=C2/C=Cc3ccccc3N2CC)SC1=S`: -0.15 (inactive).
For `COc1ccc(OC)c(-c2csc(-c3cccs3)n2)c1`, the z-score is -0.885 (inactive).
The figure for `O=[N+]([O-])c1ccccc1N/N=C1\CCc2ccccc21` is -0.00245 (inactive); for `COc1ccc(C(C(=O)NC(C)(C)C)N(Cc2ccc(F)cc2)C(=O)CCC(=O)Nc2cc(C)on2)cc1` (stereo unspecified) it is -0.0925 (inactive).
The figure for `Cc1c(C(=O)NCc2ccccc2)cnn1-c1ccccc1` is -0.784 (inactive); for `Cn1c(=O)[nH]c(=O)c2c1nc(N1CCN(C(c3ccccc3)c3ccccc3)CC1)n2CCO` it is 0.0379 (inactive); for `COc1cccc(/C=C(/CC(=O)Nc2ccc(N3CCOCC3)cc2)c2nc3ccccc3s2)c1` it is 0.0842 (inactive).
Consider `CCCc1ccc(-c2csc(NC(=O)Cc3cccs3)n2)cc1`, for which the z-score was -0.171 (inactive).
The figure for `Cc1cc(C(=O)NC2CCCc3c2cnn3-c2cccc(C)c2C)c(C)o1` (stereo unspecified) is 0.206 (inactive); for `CCOC(=O)C1=C(CC)OC(N)=C(C#N)C1c1ccc(F)cc1F` (stereo unspecified) it is -0.275 (inactive); for `CCOc1ccc(CCNC(=O)Nc2ccccc2)cc1OCC` it is -0.203 (inactive).
As for `CCc1ccc(NC(=O)C(C)OC(=O)/C=C/c2cccc([N+](=O)[O-])c2)cc1` (stereo unspecified), the z-score is 1.35 (inactive).
The same measure for `COc1cc(/C=N/NC(=O)Nc2ccccc2)ccc1OCCOc1ccccc1C`: 4.44 (inactive).
The same measure for `CC(NC(=O)c1cccc2ccccc12)c1ccc2c(c1)CCCC2` (stereo unspecified): 8.48 (active); for `CC(C)(C)NC(=O)Cn1cnc2cc([N+](=O)[O-])ccc2c1=O`: -1.05 (inactive).
